According to the supplement of paper PMC6089552:
Several values for one entry are separate records, joined by “and”; a condition that tells them apart may be missing. Equal entries are not always repeated. Out of some 3,200 compounds screened, about 300 (9.4%) showed activity. The full list was thinned out, with actives kept by preference.

System: A673/TR/shEF
Assay: cell viability (LOESS-normalised, relative to median of negative controls) (log2 ratio); higher = more viable cells (less compound effect), active = hit call of the paper (over 3 MAD below the median)
Details: treatment time: 72 h
Summary of the method: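 A673/TR/shEF Ewing sarcoma cells (1,500 per well, 384-well plates) were grown with or without doxycycline to induce EWS-FLI1 shRNA knockdown, starting 24 h before compounds. Library compounds at two or more concentrations, with DMSO controls, were added for three days. Cell viability was read by CellTiter-Glo luminescence on an Envision reader, then LOESS-corrected per plate, divided by the median of negative controls and log2-transformed. Hits were wells at least three median absolute deviations from the median of all screened wells.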

[1] = 0.25 µM, library screen: screen1, EWS-FLI1 expression: high (no doxycycline)
[2] = 0.25 µM, library screen: screen1, EWS-FLI1 expression: low (doxycycline-induced shRNA knockdown)
[3] = 2.5 µM, library screen: screen1, EWS-FLI1 expression: high (no doxycycline)
[4] = 2.5 µM, library screen: screen1, EWS-FLI1 expression: low (doxycycline-induced shRNA knockdown)
[5] = 0.25 µM, library screen: screen2, EWS-FLI1 expression: high (no doxycycline)
[6] = 0.25 µM, library screen: screen2, EWS-FLI1 expression: low (doxycycline-induced shRNA knockdown)
[7] = 2.5 µM, library screen: screen2, EWS-FLI1 expression: high (no doxycycline)
[8] = 2.5 µM, library screen: screen2, EWS-FLI1 expression: low (doxycycline-induced shRNA knockdown)

Measured: cell viability (log2)

NC(=O)NC(=O)Cc1ccccc1
inactive: [1] 0.103 | [2] 0.215 | [3] 0.184 | [4] 0.139

CC(=O)O[C@@H]1CC[C@@]2(C)C(C[C@@H](OC(C)=O)[C@@]3(C)C4=CC(=O)O[C@@H](c5ccoc5)[C@]4(C)CCC23)C1(C)C (stereo partly specified)
inactive: [1] -0.00795 | [2] 0.0487 | [3] 0.121 | [4] 0.0464

COc1cc(C2NC(=S)NC(C)=C2C(=O)Nc2cccc(Cl)c2)cc(OC)c1OC (stereo unspecified)
inactive: [1] 0.123 | [2] 0.0893 | [3] 0.204 | [4] 0.0553

CC(=O)O[C@H]1CC[C@@]2(C)C(C[C@@H](OC(C)=O)[C@@]3(C)C4=CC(=O)OC(c5ccoc5)[C@]4(C)CCC23)C1(C)C (stereo partly specified)
inactive: [1] 0.121 | [2] 0.145 | [3] 0.126 | [4] 0.124

NNCCc1ccccc1
active: [7] -0.435 | [8] -0.392
inactive: [1] 0.0542 | [2] 0.11 | [5] 0.136 | [6] -0.0727 | [3] 0.2 | [4] 0.188

CCCCC(CC)CN=C(N)NC(N)=NCCCCCCN=C(N)NC(N)=NCC(CC)CCCC (stereo unspecified)
inactive: [1] 0.103 and 0.0973 | [2] 0.044 and 0.0691 | [3] 0.127 and 0.022 | [4] 0.0795 and 0.0454

COc1cc2c(cc1-c1coc3c4c(c(OC)cc3c1=O)OC(C)(C)C=C4)OCO2
inactive: [1] 0.082 | [2] 0.0865 | [3] 0.173 | [4] 0.0953

COc1ccc(CN2CCN(Cc3ccc([N+](=O)[O-])cc3)CC2)cc1OC
inactive: [1] 0.0472 | [2] 0.118 | [3] 0.097 | [4] 0.0942

CC(=O)O[C@H]1C[C@@H](OC(C)=O)C(C)(C)C2C[C@@H](OC(C)=O)[C@@]3(C)C4=CC(=O)O[C@@H](c5ccoc5)[C@]4(C)CCC3[C@]21C (stereo partly specified)
active: [3] -0.853 | [4] -0.345
inactive: [1] 0.0506 | [2] 0.0595

COc1ccc2c(c1)O[C@H]1c3ccc(O)cc3OC[C@@H]21
inactive: [1] 0.225 | [2] 0.129 | [3] 0.184 | [4] 0.206

COc1c(CC(=O)c2cc3c(cc2O)OC(C)(C)C(O)C3)ccc2c1C=CC(C)(C)O2 (stereo unspecified)
inactive: [1] 0.0608 | [2] -0.00504 | [3] 0.0765 | [4] 0.0703

CC=C(C)C(=O)OC1[C@@H]2C=C3C4CC(=O)O[C@@H](c5ccoc5)[C@]4(C)CCC3[C@@](C)(C2=O)[C@@H](C(O)C(=O)OC)C1(C)C (stereo partly specified)
inactive: [1] 0.075 | [2] -0.00745 | [3] 0.149 | [4] 0.0968

COc1c2c(cc3ccoc13)C(=O)[C@H]1c3cc4c(cc3OC[C@H]1O2)OCO4
inactive: [1] 0.0834 | [2] 0.0158 | [3] 0.0793 | [4] -0.0539

COc1ccc2c(c1)O[C@@H]1COc3cc(OC)c(OC)cc3[C@@H]1C2=O
inactive: [1] -0.0338 | [2] 0.0823 | [3] -0.0122 | [4] -0.0233

CC(C)(O)[C@H]1CC[C@]2(C)[C@H]3CC[C@@H]4[C@@]5(C)CCCC(C)(C)[C@@H]5[C@@H](O)C[C@@]4(C)[C@]3(C)CC[C@@H]12
inactive: [1] 0.0136 | [2] 0.0775 | [3] 0.0306 | [4] 0.112

C=C(C)C1Cc2c(ccc(C(=O)O)c2O)O1 (stereo unspecified)
inactive: [1] 0.0493 | [2] -0.00474 | [3] 0.106 | [4] 0.105

COCCOC(=O)C1=C(C)NC2=C(C(=O)CCC2)C1c1ccc(C)s1 (stereo unspecified)
inactive: [1] -0.0698 | [2] 0.0631 | [3] 0.0308 | [4] 0.207

CCSc1nnc(-c2ccc([N+](=O)[O-])cc2)n1-c1ccccc1
inactive: [1] 0.0862 | [2] 0.0888 | [3] 0.0629 | [4] 0.153

CCN(CCCc1ccccc1)CCCc1ccccc1
inactive: [1] 0.0709 | [2] 0.129 | [3] 0.11 | [4] 0.151

Cc1c(O)c(C(=O)CC(C)C)c2oc3c(C(=O)CC(C)C)c(O)c(C)c(O)c3c2c1O
inactive: [1] 0.0407 | [2] 0.0843 | [3] 0.0935 | [4] 0.0892

CC1(C)COC(CC(=O)O)CN1 (stereo unspecified)
inactive: [1] 0.11 | [2] 0.00312 | [3] 0.108 | [4] 0.0408

COc1cc(C(=O)N2CCOCC2)c([N+](=O)[O-])cc1OC
inactive: [1] 0.0993 | [2] 0.0316 | [3] 0.0928 | [4] -0.0159

CC(C)CCCC(C)C1CCC2C3CC=C4CC(=O)CCC4(C)C3CCC12C (stereo unspecified)
inactive: [1] 0.0196 | [2] 0.0967 | [3] 0.0967 | [4] 0.133

CCOC(=O)c1oc2c(OC)c(O)cc(O)c2c(=O)c1-c1cc(OC)c(OC)c(OC)c1
inactive: [1] 0.036 | [2] 0.0305 | [3] -0.00359 | [4] -0.108

CC1(O)/C=C\C=C(\CO)C2CC(C)(C)C2(O)CC1 (stereo unspecified)
inactive: [1] 0.0666 | [2] 0.000836 | [3] 0.128 | [4] 0.00974

Cc1cc(O)c(C)c2c1C(=O)Oc1c(C)c(O)c(C(=O)O)c(C)c1O2
inactive: [1] 0.09 | [2] 0.103 | [3] 0.0454 | [4] 0.145

O=c1c(-c2ccc(O)cc2)coc2cc(O)ccc12
inactive: 0.025 µM, library screen: screen1, EWS-FLI1 expression: high (no doxycycline) -0.0377 | 0.025 µM, library screen: screen1, EWS-FLI1 expression: low (doxycycline-induced shRNA knockdown) -0.0297 | 0.103 µM, library screen: screen3, EWS-FLI1 expression: high (no doxycycline) 0.0817 | 0.103 µM, library screen: screen3, EWS-FLI1 expression: low (doxycycline-induced shRNA knockdown) 0.0853 | [1] 0.184 | [2] 0.0911 | [5] 0.184 | [6] 0.099 | 0.308 µM, library screen: screen3, EWS-FLI1 expression: high (no doxycycline) 0.12 | 0.308 µM, library screen: screen3, EWS-FLI1 expression: low (doxycycline-induced shRNA knockdown) 0.0897 | 0.926 µM, library screen: screen3, EWS-FLI1 expression: high (no doxycycline) 0.0631 | 0.926 µM, library screen: screen3, EWS-FLI1 expression: low (doxycycline-induced shRNA knockdown) 0.0867 | [3] 0.11 | [4] 0.0867 | [7] 0.118 | [8] 0.117 | 2.8 µM, library screen: screen3, EWS-FLI1 expression: high (no doxycycline) 0.137 | 2.8 µM, library screen: screen3, EWS-FLI1 expression: low (doxycycline-induced shRNA knockdown) 0.123 | 8.3 µM, library screen: screen3, EWS-FLI1 expression: high (no doxycycline) 0.161 | 8.3 µM, library screen: screen3, EWS-FLI1 expression: low (doxycycline-induced shRNA knockdown) 0.0904 | 25 µM, library screen: screen1, EWS-FLI1 expression: high (no doxycycline) 0.0121 | 25 µM, library screen: screen1, EWS-FLI1 expression: low (doxycycline-induced shRNA knockdown) 0.0753 | 25 µM, library screen: screen3, EWS-FLI1 expression: high (no doxycycline) 0.114 | 25 µM, library screen: screen3, EWS-FLI1 expression: low (doxycycline-induced shRNA knockdown) 0.0782

COc1ccc(-c2coc3cc(O)ccc3c2=O)cc1
inactive: [2] 0.0672 | [3] 0.234 | [4] 0.103
active: [1] -0.6

COc1ccc(-c2coc3cc(OC)ccc3c2=O)cc1
inactive: [1] 0.121 | [2] 0.0353 | [3] 0.128 | [4] 0.0908

COc1cc2c(cc1OC)[C@@H]1C(=O)c3ccc4c(c3O[C@@H]1CO2)C=CC(C)(C)O4
active: [1] -0.591 | [2] -0.253 | [3] -2.11 | [4] -0.84

CC(=O)O[C@@H]1C[C@H]2C(C)(C)C(=O)[C@@H]3O[C@@H]3[C@]2(C)[C@H]2CC[C@@]3(C)[C@H](c4ccoc4)OC(=O)[C@H]4O[C@]43[C@@]21C
inactive: [1] 0.0357 | [2] 0.0669 | [3] 0.155 | [4] 0.138

CC(C)=CCC/C(C)=C/CC/C(C)=C/CO
inactive: [1] 0.153 | [2] 0.0866 | [3] 0.208 | [4] 0.106

COc1cc2c(cc1OC)[C@@H]1C(=O)c3c(cc4c(c3O)C=CC(C)(C)O4)O[C@@H]1CO2
active: [3] -0.392
inactive: [1] -0.0181 | [2] -0.000972 | [4] -0.0174

CC(=O)c1c(O)c(C)c(O)c2c1oc1c(C(C)=O)c(O)c(C)c(O)c12
inactive: [1] 0.0278 | [2] -0.0408 | [3] 0.0533 | [4] 0.172

COC(=O)Nc1ccc(S(=O)(=O)N2C(C)CCCC2C)cc1 (stereo unspecified)
inactive: [1] 0.0592 | [2] 0.103 | [3] 0.0767 | [4] 0.0829

COc1cc2c(cc1OC)[C@@H]1C(=O)c3c(O)cc4c(c3O[C@@H]1CO2)C=CC(C)(C)O4
active: [1] -0.205 | [2] -0.261 | [3] -0.213
inactive: [4] -0.138

CCOc1cccc(C(=O)c2ccc(O)c(O)c2O)c1
inactive: [1] 0.0703 | [2] 0.005 | [3] 0.0783 | [4] 0.0694

COC(=O)C1=C(C)N=C2SCCC(=O)N2C1c1ccc(OC)cc1 (stereo unspecified)
inactive: [1] 0.0178 | [2] 0.0759 | [3] 0.0162 | [4] 0.0699

Cc1cc(Nc2ccc(O)cc2)n2c(nc3ccccc32)c1C#N
inactive: [1] 0.079 | [2] 0.0759 | [3] 0.0987 | [4] 0.0687

CCC(C)C(=O)c1c(O)c(C)c2oc3c(C)c(O)c(C(=O)C(C)CC)c(O)c3c2c1O (stereo unspecified)
inactive: [1] 0.0233 | [2] 0.116 | [4] -0.0271
active: [3] -0.592

CC(C)=CCc1c(O)c(C(=O)CC(C)C)c2oc(=O)cc(-c3ccccc3)c2c1O
inactive: [1] 0.0516 | [2] 0.00347 | [3] 0.107 | [4] 0.0124

C[C@@H]1CC[C@@]23CCC4(C)[C@@](C=CC5[C@@]6(C)CCC(=O)C(C)(C)C6CC[C@]54C)(OC2=O)C3[C@H]1C (stereo partly specified)
inactive: [1] 0.12 | [2] 0.0225 | [3] 0.0629 | [4] 0.0141

CSc1nc(N)c2ncn(C3OC(COP(=O)(O)OP(=O)(O)O)C(O)C3O)c2n1 (stereo unspecified)
inactive: [5] 0.0889 | [6] 0.0973 | [7] 0.157 | [8] 0.0918

COc1ccc(OC)c(C2NC(=O)NC(C)=C2C(=O)Nc2ccccc2Cl)c1 (stereo unspecified)
inactive: [1] 0.0793 | [2] 0.107 | [3] 0.0921 | [4] 0.116

COc1ccc(-c2c(OC)c3c(OC)c4c(cc3oc2=O)OC(C)(C)C=C4)cc1
inactive: [1] 0.0786 | [2] 0.00334 | [3] 0.211 | [4] 0.00828

CCCCCCCCCCCCCCCCCC(=O)OC[C@H](COP(=O)(O)OCC(O)COP(=O)(O)OC[C@@H](COC(=O)CCCCCCCCCCCCCCCCC)OC(=O)CCCCCCCCCCCCCCCCC)OC(=O)CCCCCCCCCCCCCCCCC (stereo partly specified)
inactive: [1] 0.0223 | [2] 0.0715 | [3] 0.128 | [4] 0.138

COc1cccc(N2C(=O)C(=Cc3cccc(O)c3)SC2=S)c1
inactive: [1] 0.113 | [2] 0.0758 | [3] 0.133 | [4] 0.182

CN1CCN(c2nc3ccccn3c(=O)c2/C=C2\SC(=S)N(CC3CCCO3)C2=O)CC1 (stereo unspecified)
inactive: [1] 0.134 | [2] 0.0801 | [3] 0.0647 | [4] 0.048
